Experimental data: PubChem BioAssay
The source made the active and inactive calls.

Assay: budding yeast growth modifiers under rapamycin – strain BY4716, OD600, 96 h, primary screen (AID 1091); also: test concentration not given here
Details: S. cerevisiae BY4716 + rapamycin, higher = more signal, called active from +8 up or from −8 down
With `CC(C)C[C@@H]1NC(=O)[C@H]2C[C@@H](C(=O)O)[C@@H](c3cccc(OCCO)c3)N2C1=O` the z-score was -0.529 (inactive). In the case of `CC(C)c1ccc(NN2C(C(O)C(C)c3ccccc3)C=CC3C(=O)N(c4ccccc4)C(=O)C32)cc1` (centres undefined), the z-score is reported as 1.21 (inactive). In the case of `Cc1ccc(S(=O)(=O)N2[C@@H](c3ccccc3)C(C(=O)O)=C[C@H]2C(C)(C)C)cc1`, the z-score is reported as -0.802 (inactive). For `CCOC(=O)C1=CC[C@@H](c2ccccc2)N(S(=O)(=O)c2ccc(C)cc2)[C@@H]1C#N`, the z-score was 0.529 (inactive). For `COCCOC(=O)N1C(=O)[C@@]2(c3cc(C#CCC(C(=O)OC)C(=O)OC)ccc31)[C@H](C(=O)N1CCc3cc(OC)c(OC)cc3C1)[C@H]1C(=O)O[C@H](c3ccccc3)[C@H](c3ccccc3)N1[C@@H]2c1ccccc1OCCO`, the z-score was 4.36 (inactive). With `CN(C)CCCC[C@@H]1NC(=O)[C@H]2C[C@@H](C(=O)NCCCCCCNC(=O)CS)[C@@H](c3cccc(OCCO)c3)N2C1=O` the z-score was -0.195 (inactive). In the case of `COc1cc2c(cc1O)C(C)N(Cc1sc3ccccc3c1Cl)CC2` (centres undefined), the z-score is reported as -1.6 (inactive). With `COCCOC(=O)N1C(=O)[C@@]2(c3cc(C#CCC(C(=O)OC)C(=O)OC)ccc31)[C@H](c1ccc(O)cc1)N1[C@H](c3ccccc3)[C@H](c3ccccc3)OC(=O)[C@H]1[C@@H]2C(=O)N1CCc2cc(OC)c(OC)cc2C1` the z-score was 0.157 (inactive). With `CCOC(=O)C1=CCC(c2ccncc2)N(S(=O)(=O)c2ccc(C)cc2)C1` (centres undefined) the z-score was 8.79 (active). With `COC(=O)[C@@]1(Cc2ccc(F)cc2)[C@H]2c3cc(C(=O)N4CCCC4)n(Cc4ccc(C(F)(F)F)nc4)c3C[C@H]2CN1C(=O)c1ccccc1` the z-score was 3.82 (inactive). For `CC(C)(C)OC(=O)CC[C@@]1(C(N)=O)N=C(c2ccc(OCCCO)cc2)O[C@@H]1c1ccccc1CN=[N+]=[N-]`, the z-score was -0.132 (inactive). With `C=CCNC(=O)[C@H]1[C@@H]2C(=O)O[C@@H](c3ccccc3)[C@@H](c3ccccc3)N2[C@@H](c2ccc(OCCO)cc2)[C@]12C(=O)N(C(=O)OCCOC)c1ccc(C#CCC(C(=O)OC)C(=O)OC)cc12` the z-score was 6.82 (inactive). In the case of `C=CCOC(=O)[C@H]1[C@@H]2C(=O)O[C@@H](c3ccccc3)[C@@H](c3ccccc3)N2[C@@H](c2ccc(OCCOC(=O)[C@@H]3C[C@@H]4C(=O)N[C@@H](Cc5ccccc5)C(=O)N4[C@@H]3c3ccc(O)cc3)cc2)[C@]12C(=O)Nc1ccc(I)cc12`, the z-score is reported as 5.89 (inactive). In the case of `CCN1C(=O)C2CC(=O)C3C(CN(S(=O)(=O)c4ccc(C)cc4)C3c3ccc(C)cc3)C2C1=O` (centres undefined), the z-score is reported as 0.627 (inactive). With `C=C(C)C1CN([C@H](CO)c2ccccc2)C(=O)/C1=C\c1ccccc1` (some centres undefined) the z-score was -0.481 (inactive). For `C=C(COC)C(=O)CC[C@H](OC(C)=O)c1ccc(CO)o1`, the z-score was -1.46 (inactive). With `COC(=O)C(CC#Cc1ccc2c(c1)[C@]1(C(=O)N2)[C@H](C(=O)NC[C@H](O)c2ccccc2)[C@H]2C(=O)O[C@H](c3ccccc3)[C@H](c3ccccc3)N2[C@@H]1c1ccc(O)cc1)C(=O)OC` the z-score was 0.162 (inactive). With `C=C[C@H](OC)[C@@H](O)c1ccc(OC)c(O)c1` the z-score was -0.0251 (inactive). With `CC[C@@H](O[Si](C#C[Si](C(C)C)(C(C)C)C(C)C)(C(C)C)C(C)C)c1cn(Cc2cccc(Cl)c2)nn1` the z-score was 1.44 (inactive). With `COC(=O)C1=CC(c2ccc(CO)cc2)=CC(C2CC2)N(Cc2cc3c(cc2Br)OCO3)C=C1C(=O)OC` (centres undefined) the z-score was -2.01 (inactive). For `O=C(NCCN1CCOCC1)[C@@H]1c2ccccc2C(=O)N(CC23CC4CC(CC(C4)C2)C3)[C@H]1c1ccc(CO)cc1`, the z-score was 0.223 (inactive). In the case of `COCCCNC(=O)[C@@]1(CCC(=O)OC(C)(C)C)N=C(c2ccc(OCCCO)cc2)O[C@H]1c1ccccc1`, the z-score is reported as 0.0716 (inactive). For `CN1C2C=C(c3ccc(CO)cc3)C(C3C(=O)N(C(N)=O)C(=O)C32)C1C1CC1` (centres undefined), the z-score was 1.2 (inactive). For `N#Cc1ccc(NN2C(C(O)c3ccc(B(O)O)cc3)C=CC3CN(c4ccccc4)C(=O)C32)cc1` (centres undefined), the z-score was 1.88 (inactive).
